Consider 31 molecules from PubChem BioAssay (NCATS).

Each structure is given as a SMILES string. Several values for one entry are separate records, joined by “and”; a condition that tells them apart may be missing. Equal values may be shown once. Results filed as inconclusive are left out. A number with no mark means an inactive call. Activity calls are given as the source filed them. The call rests on the fitted dose curve; in most records, active means well fitted inhibition curve with a large enough effect; inconclusive means small, poorly fitted or top-dose-only effect; inactive means flat fitted curve, though single readings scatter.

The test system of assay [1] is KB-3-1. Nature of the assay: Cytotoxic Profiling of Annotated Libraries Using Quantitative High-Throughput Screening (AID 1296008). On max response: on the % scale 0 is the no-effect control and ±100 the full control effect. The conditions noted are these: Five cell lines viability, CellTiter-Glo ATP luminescence, 48-72 h; max response: active compounds read low. A digest of the protocol:
(§1)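 Compounds were pin-transferred onto cells and incubated 48 or 72 hr at 37 degree Celsius, 95% humidity. CellTiter-Glo was added, plates sat 10 min at room temperature, then ATP-coupled luminescence was imaged as the viability read-out.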

Assay [2] deals with NIH3T3. The description is as above. As to conditions: Five cell lines viability, CellTiter-Glo ATP luminescence, 48-72 h; max response: active compounds read low. A digest of the protocol:
as §1

The test system of assay [3] is HEK293T. Nature of the assay: qHTS assay to identify novel small-molecules to repurpose for Merkel cell carcinoma treatment (AID 1296009). As to conditions: MCC and control cell lines, CellTiter-Glo viability, 72 h. A digest of the protocol:
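Cells exposed to NPC (8-point) and MIPE (11-point) compound dilutions for 72 hr at 37 degree celsius; viability read by CellTiter-Glo luminescence, normalized to no-cell and DMSO in-plate controls.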
Further: nearly all actives have a fitted effect of over 60% in size.
Potency means the concentration at half of the fitted maximal effect.

On to `CCCOc1ccc(CCc2nc3cc(-c4c(C)noc4C)ccc3n2CCN2CCOCC2)cc1`, for which the max response in assay [1] was -3.99%; in assay [2], -3.98%.
In the same order, the values of `C=C1C(=O)OC2C3=C(C)C(=O)CC3C(C)CC(O)C12` (stereo not given) are 9.21% and -16.4%.
With `O=P(O)(O)C(Sc1ccc(Cl)cc1)P(=O)(O)O`, in assay [1], the max response is 2.09%.
Still for that read-out and setting: as for `Cc1[nH]cnc1C[C@H]1CCc2c(C)c3ccccc3n2C1=O`, the figure is -19%.
On to `CCN(CC)CCOC(=O)c1ccc(N)cc1Cl`, for which the max response in assay [1] is 1.25%.
For `CCC(C)C(=O)OC1C(C)C2(O)C(C=C(CO)CC3(O)C(=O)C(C)=CC32)C2C(C)(C)C12OC(=O)C(C)C` (stereo not given), the max response is 7.48% in assay [1] and -1.26% in assay [2].
For `O=S(=O)(O)Oc1ccc(C(c2ccc(OS(=O)(=O)O)cc2)c2ccccn2)cc1`, in assay [1], the max response was -0.878%.
As for `C=C1C(=O)OC2/C=C(\C)CC/C=C(\C)CC(OC(C)=O)C12` (stereo not given), the Potency in assay [2] is 23.1 µM (active).
On to `N#Cc1ccc(COc2ccc(-c3cccc4nc(NC(=O)C5CC5)nn34)cc2)cn1`, for which, in assay [1], the max response is -6.55%. Moreover, in assay [2], the Potency is 20.6 µM (active).
In the case of `CCC/C=C/c1cc2c(C=O)c(O)c(CC=C(C)C)cc2o1`, the figures for the max response in assay [1] and in assay [2] were 3.3% and -11.8%, respectively.
In the same order, the values of `CC(=O)O[C@@H]1[C@H](O[C@@H]2O[C@@H](CO)[C@H](O)[C@H]2O)[C@@H](O[C@@H]2O[C@@H](C)[C@H](O[C@@H]3OC[C@@H](O)[C@H](O)[C@H]3O)[C@@H](O)[C@H]2O)[C@H](OC(=O)[C@]23CCC(C)(C)C[C@H]2C2=CCC4[C@@]5(C)CC[C@H](O[C@@H]6O[C@H](C(=O)O)[C@@H](O)[C@H](O)[C@H]6O[C@@H]6O[C@H](CO)[C@H](O)[C@H](O)[C@H]6O)[C@@](C)(C=O)C5CC[C@@]4(C)[C@]2(C)C[C@H]3O)O[C@@H]1C` (stereo not given in full) are 8.09% and -0.852%.
The corresponding values for `O=c1cc(N2CCOCC2)nc2c3ccccc3ccn12` are -19.2% and -3.69%.
As to `CCNC(=O)C#Cc1ccc2c(C(=Nc3ccc(CN(C)C)cc3)c3ccccc3)c(O)[nH]c2c1`, the Potency is 0.0282 µM (active) in assay [1] and 0.709 µM (active) in assay [2].
With `CC(O)(C(=O)O)C1CCC2(C)C1CCC1(C)C2CCC2C3(C)CCC(O)C(C)(COC4OC(CO)C(O)C(O)C4O)C3CCC21C` (stereo not given), the max response is 1.95% in assay [1] and -2.95% in assay [2].
In the case of `CCOC(=O)COc1ccc2c(=O)cc(-c3ccccc3)oc2c1`, the max response in assay [1] was -2% and -15.3%.
With `O=C(Nc1ccnc(NC(=O)C2CC2)c1)c1c(Cl)cccc1Cl`, the Potency was 20.6 µM (active) in assay [1] and 6.51 µM (active) in assay [2].
Consider `C[C@H](Oc1cc(-n2cnc3ccc(CN4CCN(C)CC4)cc32)sc1C(N)=O)c1ccccc1C(F)(F)F`, for which the results for the Potency in assay [1], in assay [2] and in assay [3] were 1.03 µM (active), 18.4 µM (active) and 1.3 µM (active), respectively.
Take `COc1cc2ncnc(Oc3ccc(CC(=O)Nc4cnn(C(C)C)c4)cc3)c2cc1OC`: the Potency in assay [2] was 23.1 µM (active).
Turning to `C=C[C@]1(C)C[C@H](O)[C@H]2C(=C)C(=O)O[C@@H]2[C@H]1C(=C)CO`, in assay [1], the result was inactive. In addition, the max response in assay [2] is -30%.
For `C=C1C(=O)O[C@H]2C1CCC(C)=C1C(=O)C=C(C)[C@@]12O` (stereo not given in full), the figures for the max response in assay [1] and in assay [2] were -10.7% and -6.36%, respectively.
For `CN(C)CCN(Cc1ccc(-c2ccc(CNCCc3ccccc3)cc2)cc1)C(=O)CCC1CCCC1`, the Potency in assay [1] is 4.61 µM (active); in assay [2], 4.11 µM (active).
On to `CCN(CC)c1ccc(C(=C2C=CC(=[N+](CC)CC)C=C2)c2ccccc2)cc1`, for which the Potency in assay [1] was 1.3 µM (active).
For the molecule `Cc1ccc(NC(=O)N2CCN(c3nc(N)nc4sc(-c5cccnc5)nc34)CC2)cc1`, the max response in assay [1] is -18.9%. The Potency in assay [2] was 2.91 µM (active).
`Cc1ccc(-c2ncccn2)c(C(=O)N2C[C@H](COc3ccc(F)cn3)CC[C@H]2C)c1`: the max response in assay [1] is 1.72%.
`Cc1ccc(S(=O)(=O)N2CCC[C@H]2c2ccc(F)cc2)cc1`: the values for the max response in assay [1] and in assay [2] were -12.3% and -13.3%, respectively.
Turning to `CC(=O)CC(=O)Nc1ccc(Cl)c(C(F)(F)F)c1`, in assay [1], the Potency was 23.1 µM (active).
The same measure, in the same setting: as for `C/C=C1\NC(=O)[C@H]2CSSCC/C=C/[C@H](CC(=O)N[C@H](C(C)C)C(=O)N2)OC(=O)C(C(C)C)NC1=O` (stereo not given in full), the figure is 0.0092 µM (active).
Turning to `CCN(CC)C(=O)c1ccc(Nc2nc(OCC3CCCCC3)c3[nH]cnc3n2)cc1`, the Potency in assay [1] is 14.6 µM (active); in assay [2], 10.3 µM (active).
As to `C=C1C(=O)O[C@@H]2C[C@]3(C)[C@@H](CCC(C)O)[C@@H]3C[C@H]12` (stereo not given in full), the outcome in assay [1] was inactive. Also, the max response in assay [2] was -15.1%.
In the case of `C[C@H](/C=C/[C@H](C)C(C)(C)O)[C@H]1CC[C@H]2/C(=C/C=C3C[C@@H](O)C[C@H](O)C3)CCC[C@]12C`, the max response in assay [1] is 23%.
As to `CN=C(NC)NCc1ccccc1`, the max response in assay [1] was -10.8%.
